The values below come from PubChem BioAssay (NCATS).

Where “and” joins values, the source holds several entries; their conditions need not be identical. Equal values may be shown once. Unmarked numbers belong to inactive results. Records with an inconclusive call do not appear. Calls of active or inactive are those of the source. Unless noted, the call rests on the fitted dose curve; in most records, active means well fitted curve in either direction with a large enough effect (not every such curve was filed as active); inconclusive means small, poorly fitted or top-dose-only effect, or another doubt; inactive means flat fitted curve, though single readings scatter.

A short description of test [1]: AP1 Signaling Pathway (AID 357). Further: on the % scale 0 is the no-effect control and ±100 the full control effect. The note with it: ME-180 AP-1-bla reporter, EGF-induced, beta-lactamase ratio, 5 h. In short, it runs like this: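 Read-out was the 460nm/530nm emission ratio (excitation 405nm) after CCF4 loading for 2.5 hours at room temperature. Cells carried an AP-1-driven beta-lactamase reporter, were stimulated with EC50 EGF plus compound for 5 hours, and AC50 values came from titrations.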

For test [2], the target named is Cytochrome P450 1A2 (Homo sapiens) (UniProt P05177). Briefly: p450-cyp1a2 (AID 410; calls by dose curve; further: potency means the concentration at half of the fitted maximal effect;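 on activity change, negative = inhibition: -100% = full effect of reference inhibitor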). As to conditions: recombinant CYP1A2, luciferin-ME demethylation, luminescence; series mostly up to 57 µM. The essentials: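 O-Demethylation of luciferin 6' methyl ether by human CYP1A2 is monitored as luciferase luminescence. Substrate sits at Km (100uM); enzyme is 20nM. Values are scaled to 57 uM furafylline as maximal inhibition.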

The nature of test [3]: NFAT Signaling Pathway (AID 444).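 Further: carbachol stimulus at about its EC50 of 1 µM final; on the % scale 0 is the no-effect control and ±100 the full control effect.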 As to conditions: Jurkat NFAT-bla M1, carbachol, beta-lactamase ratio, 5 h. In short, it runs like this: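 Jurkat cells carrying an NFAT-driven β-lactamase reporter and co-transfected muscarinic M1 receptor were treated with compound plus carbachol (1 uM final, an EC50 level) for 5 h at 37 °C. CCF4 loading followed for 1 h at RT; 460/530 nm ratio gave %activity.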

Test [4] can be described thus: Stat Signaling Pathway (AID 446).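 Further: ME-180 cervical cancer cells given 40 pM IL-6 alongside compound; SIE-controlled beta-lactamase reporter measured as 460/530 nm FRET emission ratio; on the % scale 0 is the no-effect control and ±100 the full control effect.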 As to conditions: ME-180 (cervical carcinoma) SIE beta-lactamase reporter, IL-6 stimulated, 5 h; series mostly up to 17.2 µM. The essentials:
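Overnight-plated ME-180 cells bearing a STAT Inducible Element beta-lactamase reporter; 5 h co-exposure to compound and 40 pM IL-6; values normalized to 300 pM IL-6 and 125 nM JAK inhibitor controls.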

Test [5] deals with Glucocorticoid receptor (Homo sapiens) (UniProt P04150). Briefly: GR-GFP Redistribution (AID 450;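 active means compounds whose dose series gives a full or clear partial fitted curve of increased nuclear translocation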; further: potency means the concentration at half of the fitted maximal effect). As to conditions: U2OS GR-GFP nuclear translocation, laser cytometry, 2 h.
For test [6] the target is unchanged. Briefly: GR-EFC Redistribution (AID 451; calls by dose curve; further: potency means the concentration at half of the fitted maximal effect). As to conditions: CHO-K1 GR-EFC translocation, beta-gal luminescence, 2 h. In short, it runs like this: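 CHO-K1 cells stably expressing nuclear-localized β-gal enzyme acceptor and GR fused C-terminally to the enzyme donor fragment; ligand-driven nuclear translocation restores β-gal by complementation. Compounds titrated up to 46 uM final, 2 h at 37 °C; luminescence read.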

For test [7], the target named is Mitogen-activated protein kinase 10 (Mus musculus) (UniProt Q61831). Briefly: JNK3 AlphaScreen Assay (AID 530).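 Further: kinase came from lysate of stimulated human HepG2 cells; on the % scale 0 is the no-effect control and ±100 the full control effect.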 The note with it: JNK3 lysate, c-Jun phosphorylation; series mostly up to 57.1 µM. In short, it runs like this: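 Phosphorylation of biotinylated GST-cJun(1-79) at Ser73 is measured by AlphaScreen proximity luminescence. Enzyme is JNK3 in HepG2 lysates activated with interleukin-1beta and tumor necrosis factor alpha; ATP is 10 uM final.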
(In general: Bead proximity is the source of the signal in Alpha formats.)

Test [8] in a line: Cell Viability - BJ (AID 421; calls by dose curve;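 further: potency means the concentration at half of the fitted maximal effect; cells exposed to compound for 40 hours at 37 °C before readout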). The note with it: BJ fibroblast viability, qHTS. The essentials:
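Quantitative HTS: ATP depletion in BJ cells after 40 hr compound exposure in complete culture medium, detected with CellTiter-Glo; AC50 from standard Hill fits.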
For orientation: qHTS replaces the single test concentration by a dilution series.

The nature of test [9]: Cell Viability - Jurkat (AID 426;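 active means dose-dependent loss of cell ATP signal giving a full or clear fitted curve, ranked by lower potency value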;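 further: potency means the concentration at half of the fitted maximal effect; cells exposed to compound for 40 hours at 37 °C before ATP read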). As to conditions: qHTS. In short, it runs like this:
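Cells of the human T-cell leukemia line Jurkat (E6-1) are seeded at 5000 per well, treated with compound across a concentration range for 40 hours at 37 °C, then lysed with CellTiter-Glo; luminescence reports ATP.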

The nature of test [10]: Cell Viability - Hek293 (AID 427;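 active means compounds whose dose-response curve shows a full or clear partial loss of cell viability, called from curve shape rather than a numeric limit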;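 further: potency means the concentration at half of the fitted maximal effect; cells exposed to compound for 40 hours at 37 °C before reading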). The note with it: qHTS. In short, it runs like this:
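AC50 values derive from Hill-modelled concentration-response of ATP-based luminescence, normalized between DMSO-only and 100 uM tamoxifen controls. Cells were exposed in complete culture medium for 40 hr at 37 °C before detection.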

A short description of test [11]: Cell Viability - HepG2 (AID 433; calls by dose curve;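 further: potency means the concentration at half of the fitted maximal effect; potency for ATP loss meaning cytotoxicity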). The note with it: qHTS. In short, it runs like this: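 In this qHTS format, a 40 h, 37 °C compound incubation of HepG2 cells in complete medium precedes a 20 min CellTiter-Glo step at room temperature. Tamoxifen and doxorubicin serve as positive controls; Hill-equation fits yield AC50.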
Test [12] is described as follows: Cell Viability - MRC5 (AID 434; calls by dose curve;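 further: potency means the concentration at half of the fitted maximal effect; potency reflects cytotoxicity seen as loss of intracellular ATP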). The note with it: MRC5 lung fibroblast viability, qHTS. The essentials:
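Decrease in intracellular ATP, quantified by luciferase light output, reflects compound toxicity toward MRC5 cells exposed for 40 hr in complete culture medium. Concentration-response curves, scaled between DMSO and 100 uM tamoxifen, gave AC50 values.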

Test [13] can be described thus: Cell Viability - SK-N-SH (AID 435; calls by dose curve;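 further: potency means the concentration at half of the fitted maximal effect; compound exposure lasted 40 h at 37 °C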). As to conditions: SK-N-SH neuroblastoma cell viability qHTS. In short, it runs like this:
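Human neuroblastoma line, 40 h exposure at 37 °C, ATP quantified via luciferase luminescence; DMSO and 100 uM tamoxifen define 0 and 100% inhibition for AC50 fitting.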

A short description of test [14]: Cell Viability - N2a (AID 540; active means well fitted curve in the direction sought with a large enough effect; an effect the other way counts as inactive or inconclusive;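 further: plate controls were DMSO alone for no effect and tamoxifen control for full effect; nearly all actives have a fitted effect of over 45% in size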). As to conditions: N2a mouse neuroblastoma cell viability; series mostly up to 92.2 µM. In short, it runs like this:
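Cytotoxicity was scored as loss of cellular ATP in N2a cells, a mouse neuroblastoma line. Compounds are applied in a qHTS concentration series for 40 hr at 37 °C.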

Test [15] in a line: Cell Viability - NIH 3T3 (AID 541; active means well fitted curve in the direction sought with a large enough effect; an effect the other way counts as inactive or inconclusive;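 further: plate controls were DMSO alone for no effect and tamoxifen positive control for full effect; nearly all actives have a fitted effect of over 25% in size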). The note with it: NIH 3T3 cell viability, qHTS; activity change, negative = cytotoxicity: at 92.2 µM (top of the series). The essentials: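 Cells seeded at 1000/well, rested 5 hr at 37 °C, then dosed and incubated 40 hr at 37 °C. CellTiter-Glo added, 20 min room temperature, luminescence read. AC50 by Hill fit.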
Test [16] can be described thus: Cell Viability - HUV-EC-C (AID 542; active means well fitted curve in the direction sought with a large enough effect; an effect the other way counts as inactive or inconclusive; further: on the % scale 0 is the no-effect control and ±100 the full control effect; nearly all actives have a fitted effect of over 35% in size). As to conditions: HUV-EC-C endothelial cell viability, qHTS; series mostly up to 92.2 µM. The essentials: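 Cells were seeded at 1000 per well and incubated 5 hr at 37 °C before compound addition. After 40 hr at 37 °C, CellTiter-Glo reagent was added for 20 min and luminescence read. AC50 values came from Hill-equation modelling.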

Test [17] in a line: Cell Viability - H-4-II-E (AID 543; active means well fitted curve in the direction sought with a large enough effect; an effect the other way counts as inactive or inconclusive; further: on the % scale 0 is the no-effect control and ±100 the full control effect; nearly all actives have a fitted effect of over 35% in size). The note with it: H-4-II-E rat hepatoma viability; series mostly up to 92.2 µM. In short, it runs like this: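 Cells seeded at 1500 per well and rested 5 hr; compounds added; 40 hr incubation at 37 °C; CellTiter-Glo added, 20 min at room temperature; luminescence read. Hill-equation fits gave AC50.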
A short description of test [18]: Cell Viability - SH-SY5Y (AID 544; active means well fitted curve in the direction sought with a large enough effect; an effect the other way counts as inactive or inconclusive;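 further: 0% = DMSO alone and -100% = 100 µM tamoxifen; nearly all actives have a fitted effect of over 55% in size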). As to conditions: SH-SY5Y neuroblastoma cell viability; series mostly up to 92.2 µM. The essentials:
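Cells were plated at 1500 per well and allowed 5 hr at 37 °C. Compounds were added across a concentration range and incubated 40 hr at 37 °C. CellTiter-Glo was added for 20 min at room temperature before luminescence reading.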

Test [19] is described as follows: Cell Viability - Mesenchymal (AID 546; active means well fitted curve in the direction sought with a large enough effect; an effect the other way counts as inactive or inconclusive;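 further: cells exposed to compound for 40 hours before reading; 0% = DMSO only and -100% = 100 µM tamoxifen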). As to conditions: mesenchymal cells viability, qHTS; activity change, negative = cytotoxicity: at 91.7 µM (top of the series). The essentials: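 In this qHTS cytotoxicity format, glomerulus-derived human mesenchymal kidney cells received compound for 40 hr, then luciferase-based ATP quantitation. Concentration-response data were fitted with the Hill equation.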

Sequence of Glucocorticoid receptor (Homo sapiens) (P04150 whole entry, looked up, the tested form may be a part): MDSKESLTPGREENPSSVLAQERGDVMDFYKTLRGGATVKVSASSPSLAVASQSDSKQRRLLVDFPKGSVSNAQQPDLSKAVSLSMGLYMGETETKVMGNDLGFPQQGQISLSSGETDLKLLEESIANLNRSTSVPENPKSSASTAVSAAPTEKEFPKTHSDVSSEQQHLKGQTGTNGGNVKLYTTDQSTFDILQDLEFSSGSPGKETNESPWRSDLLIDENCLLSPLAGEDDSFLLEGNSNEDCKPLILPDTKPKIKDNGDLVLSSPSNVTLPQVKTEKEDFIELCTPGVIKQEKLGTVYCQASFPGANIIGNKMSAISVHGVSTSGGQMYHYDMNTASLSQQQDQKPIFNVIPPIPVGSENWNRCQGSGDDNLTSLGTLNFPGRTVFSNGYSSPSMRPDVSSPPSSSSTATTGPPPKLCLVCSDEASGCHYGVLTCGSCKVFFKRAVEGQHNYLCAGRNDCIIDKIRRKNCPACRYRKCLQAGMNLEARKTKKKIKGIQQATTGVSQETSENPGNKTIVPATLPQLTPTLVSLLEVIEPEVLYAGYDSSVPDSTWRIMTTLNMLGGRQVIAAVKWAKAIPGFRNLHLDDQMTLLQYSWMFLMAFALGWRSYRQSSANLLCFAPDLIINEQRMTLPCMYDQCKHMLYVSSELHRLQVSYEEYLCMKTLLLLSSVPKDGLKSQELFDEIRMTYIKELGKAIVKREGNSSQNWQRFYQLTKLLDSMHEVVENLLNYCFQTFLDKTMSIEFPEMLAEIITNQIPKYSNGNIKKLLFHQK
Sequence of Cytochrome P450 1A2 (Homo sapiens) (P05177 whole entry, looked up): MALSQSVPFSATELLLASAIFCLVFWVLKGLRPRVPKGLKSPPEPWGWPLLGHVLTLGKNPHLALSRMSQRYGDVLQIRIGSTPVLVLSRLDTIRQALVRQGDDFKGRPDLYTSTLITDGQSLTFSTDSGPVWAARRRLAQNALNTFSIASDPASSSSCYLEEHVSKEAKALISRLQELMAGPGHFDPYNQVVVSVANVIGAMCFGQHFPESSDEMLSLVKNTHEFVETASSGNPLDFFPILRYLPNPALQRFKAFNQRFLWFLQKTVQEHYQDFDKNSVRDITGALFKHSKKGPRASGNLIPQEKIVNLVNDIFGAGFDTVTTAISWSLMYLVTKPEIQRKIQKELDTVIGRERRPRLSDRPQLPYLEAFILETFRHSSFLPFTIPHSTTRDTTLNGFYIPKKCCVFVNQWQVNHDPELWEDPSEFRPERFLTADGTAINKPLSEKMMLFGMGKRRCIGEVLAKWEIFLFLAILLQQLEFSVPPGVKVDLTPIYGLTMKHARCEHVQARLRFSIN

With `CCN(CC)CCNC(=O)c1cc(S(C)(=O)=O)ccc1OC`, the activity change, negative = inhibition is -0.734% and 2.54% in test [1] (at 17.2 µM (top of the series)); 5.15% in [1] (at 38 µM (top of the series)); -6.77% and -21.4% in [3] (at 17.2 µM (top of the series)); -5.52% in [3] (at 38 µM (top of the series)). For the same compound, the Potency entry in [2] and in test [7] was “inactive” in each case. Besides, the compound was called inactive in test [4]. Besides, the Potency in [5] was > 46 µM and > 20.6 µM; in [6], > 46 µM and > 20.6 µM.
For the compound `CCN(CC)CC(=O)Nc1c(C)cccc1C`, the activity change, negative = inhibition in test [1] (at 17.2 µM (top of the series)) is 8.06% and 2.56% and 5.37%; in test [1] (at 38 µM (top of the series)), 19.9%; in test [3] (at 17.2 µM (top of the series)), -9.77% and 9.98% and -29.3%; in test [3] (at 38 µM (top of the series)), 0.823%. In addition, the outcome in test [4] was inactive. Moreover, in [7], the Potency result was “inactive”.
With `CCN1CCc2nc(N)oc2CC1`, the activity change, negative = inhibition in [1] (at 38 µM (top of the series)) is 9.25%; in [3] (at 38 µM (top of the series)) it was -7.89%. For the same compound, in test [2], the Potency entry is “inactive”. Also, the compound was called inactive in test [4]. The Potency in [5] and in [6] was greater than 46 µM in each case.
As for `COc1cc(C(=O)OCCCN2CCCN(CCCOC(=O)c3cc(OC)c(OC)c(OC)c3)CC2)cc(OC)c1OC`, the activity change, negative = inhibition in [1] (at 17.2 µM (top of the series)) is 24.5%; in test [1] (at 38 µM (top of the series)), 15.7%. In addition, in [4], the result was inactive. Moreover, the Potency in [5] is > 46 µM and > 20.6 µM; in test [6], > 46 µM and > 20.6 µM. The Potency result in test [7] was “inactive”.
Regarding `Cc1scc2c1N(C(=O)CN1CCN(C)CC1)c1ccccc1NC2=O`, the activity change, negative = inhibition in test [1] (at 17.2 µM (top of the series)) is 4.19%; in test [1] (at 38 µM (top of the series)), 15.1%; in [3] (at 17.2 µM (top of the series)), -41.8% (active); in test [3] (at 38 µM (top of the series)), -72.8% (active). For the same compound, the Potency entry in test [2] and in test [7] was “inactive” throughout. In test [4], the compound was classed as inactive.
As to `C[n+]1cc2c3c(ccc2c2ccc4cc5c(cc4c21)OCO5)OCO3`, the activity change, negative = inhibition in test [1] (at 17.2 µM (top of the series)) was -119% (active); in [1] (at 38 µM (top of the series)), -111% (active); in test [3] (at 38 µM (top of the series)), -48.1% (active). The Potency in test [2] is 3.98 µM (active) and 10 µM (active); in test [5], 6.57 µM (active); in test [6], > 46 µM and > 20.6 µM. Besides, the Potency result in test [7] is “inactive”.
For `NC(=O)N1c2ccccc2C=Cc2ccccc21`, the activity change, negative = inhibition in test [1] (at 17.2 µM (top of the series)) is -5.62% and 13.4%; in test [3] (at 17.2 µM (top of the series)), 3.6%; in test [3] (at 38 µM (top of the series)) it was 3.87%. For the same compound, the Potency entry in [2], in test [7], in test [16], in [17], in [18] and in test [19] was “inactive” in each case. In addition, the Potency in test [8], in test [9], in test [10], in test [11], in [12] and in [13] was greater than 92 µM each time. The result in test [4] and in [14] was inactive. The activity change, negative = cytotoxicity in [15] was -9.01%.
